{"source": "PubChem BioAssay AID602358", "about": "(National Center for Advancing Translational Sciences (NCATS), 2012)", "note": "Records with an inconclusive call do not appear. A number with no mark means an inactive call. The source made the active and inactive calls. The call rests on the fitted dose curve; in most records, active means well fitted inhibition curve with a large enough effect; inconclusive means small, poorly fitted or top-dose-only effect; inactive means flat fitted curve, though single readings scatter."}
{"target": "Luciferin 4-monooxygenase (Photinus pyralis) (UniProt P08659)", "sequence (P08659 whole entry, looked up)": "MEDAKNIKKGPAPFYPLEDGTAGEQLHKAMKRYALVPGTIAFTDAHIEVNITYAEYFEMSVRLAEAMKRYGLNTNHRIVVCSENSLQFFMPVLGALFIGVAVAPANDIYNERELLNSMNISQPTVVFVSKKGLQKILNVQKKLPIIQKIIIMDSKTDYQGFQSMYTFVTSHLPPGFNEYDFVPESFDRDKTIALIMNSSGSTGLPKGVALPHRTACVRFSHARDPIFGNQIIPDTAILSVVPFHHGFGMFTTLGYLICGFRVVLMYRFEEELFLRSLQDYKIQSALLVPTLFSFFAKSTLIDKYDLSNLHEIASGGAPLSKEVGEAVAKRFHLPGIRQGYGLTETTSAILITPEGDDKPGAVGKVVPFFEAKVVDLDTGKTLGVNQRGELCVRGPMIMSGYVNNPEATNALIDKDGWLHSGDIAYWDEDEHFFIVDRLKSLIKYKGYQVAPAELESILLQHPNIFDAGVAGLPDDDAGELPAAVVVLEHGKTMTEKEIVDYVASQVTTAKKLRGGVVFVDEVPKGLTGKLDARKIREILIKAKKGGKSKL", "test": "FLuc inhibitory activity for the follow-up compounds in a biochemical assay with Km concentrations of substrate and 500microM CoASH", "details": "purified FLuc, Km substrates + 500 uM CoASH, luminescence; series mostly up to 57.5 µM; activity change, negative = inhibition: at the top concentration", "source_text": "NCGC Assay Overview: Firefly (Photinus pyralis) luciferase is one of the most commonly used transcriptional reporters. It is considered one of the more dynamically responsive reporters - that is, responsive to changes in reporter transcription - as it requires no post-translational modifications and is enzymatically active directly after protein synthesis (Wood, 1998). With no endogenous expression in mammalian cells and without the requirement of external excitation, it offers very little background signal, thus generally providing excellent signal to background for most assays. Previous profiling work to determine the prevalence of compounds that affect FLuc enzymatic activity (PubChem AID 411) identified that ~3% of the MLSMR library (then at ~72K) inhibited FLuc. […] Of the compounds identified in this profile that inhibited FLuc, 151 compounds were selected for further analysis, in an effort to better understand their mode of inhibiting FLuc. The assay described here was to determine the activity of the compounds in an FLuc assay that contained KM concentrations of substrates and 500uM CoASH.\nNCGC Assay Protocol Summary: Reagents: 50mM Tris acetate, pH 7.5; 10mM Mg acetate; 10uM D-luciferin (Sigma #L9504); 10uM ATP; 0.01% Tween-20; 0.05% BSA; 10nM P. pyralis luciferase (Sigma #L9506); 500 uM CoASH Control compounds used were two known firefly luciferase inhibitors (3-(5-(3-chlorophenyl)-1,2,4-oxadiazol-3-yl)benzoic acid and 5-(2-fluorophenyl)-3-phenyl-1,2,4-oxadiazole), and DMSO. Three microliters containing firefly luciferase substrates in buffer (final concentrations: 50mM Tris acetate, pH 7.5, 10mM Mg acetate, 0.01% Tween-20, 0.05% BSA, 10uM D-luciferin, 10uM ATP, and 500 uM CoASH) are dispensed into each well of a Greiner white, solid-bottom 1536-well format plate using a flying reagent dispenser (FRD). These assay plates were then treated with 23nL of compound or DMSO using a Kalypsys pin tool, which allows for delivery of a 12-point intraplate titration of each compound to the assay plate (quantitative HTS), with a final compound concentrations ranging from approximately ~60uM to 0.3nM. One microliter of firefly luciferase in 500mM Tris-acetate buffer was then delivered by FRD to each well for a final enzyme concentration of 10nM. Luciferase activity was then measured using a ViewLux CCD imager (PerkinElmer), with an average exposure time of 2-30 seconds (2X binning, medium/high gain).", "units": {"activity change, negative = inhibition": "%"}}
{"smiles": "CCc1noc(C)c1C(=O)Nc1nc2ccc(OC)cc2s1", "Potency": "13000 nM (active)"}
{"smiles": "CCOc1ccc(C(=O)Nc2ccccc2C(=O)O)cc1", "Potency": "410 nM (active)"}
{"smiles": "COc1ccc2nc(NC(=O)c3ccc([N+](=O)[O-])o3)sc2c1", "Potency": "1160 nM (active)"}
{"smiles": "COc1ccc(-c2nc3ccccc3s2)cc1NC(=O)c1ccc(F)cc1", "activity change, negative = inhibition": -19.4}
{"smiles": "COc1ccc(-c2nc3ccccc3s2)cc1O", "Potency": "32.6 nM (active)"}
{"smiles": "COc1ccc(-c2cccc(C(=O)Nc3cccc(C(=O)O)c3)c2)cc1", "Potency": "13000 nM (active)"}
{"smiles": "COc1ccc2nc(NC(=O)CCc3nc(-c4ccccc4F)no3)sc2c1", "activity change, negative = inhibition": -17.4}
{"smiles": "Cc1ccc2sc(-c3ccc(NC(=O)c4cc(-n5cnnc5)ccc4Cl)cc3)nc2c1", "Potency": "1630 nM (active)"}
{"smiles": "CCOc1c(Cl)cc(C(=O)Nc2ccccc2C(=O)O)cc1Cl", "Potency": "11600 nM (active)"}
{"smiles": "Cc1ccc(C(=O)Nc2cccc(C(=O)O)c2)cc1S(=O)(=O)N1CCCC1", "Potency": "5170 nM (active)"}
{"smiles": "Cc1ccccc1C(=O)Nc1cccc(C(=O)Nc2ccccc2C(=O)O)c1", "Potency": "16300 nM (active)"}
{"smiles": "COc1ccc(NS(=O)(=O)c2cccc(C(=O)Nc3ccccc3C(=O)O)c2)cc1", "activity change, negative = inhibition": -13.2}
{"smiles": "COc1ccc2nc(NC(=O)Cc3cccs3)sc2c1", "Potency": "5800 nM (active)"}
{"smiles": "O=C(Nc1ccccc1C(=O)O)c1cc(S(=O)(=O)Nc2ccccc2)ccc1Cl", "activity change, negative = inhibition": -4.97}
{"smiles": "Nc1cccc(-c2nc3ccc(N)cc3s2)c1", "Potency": "146 nM (active)"}
{"smiles": "CCOc1ccc2nc(NC(=O)c3ccccc3)sc2c1", "Potency": "206 nM (active)"}
{"smiles": "COc1ccc2nc(NC(=O)c3ccc4ncsc4c3)sc2c1", "Potency": "651 nM (active)"}
{"smiles": "O=C(Nc1ccccc1C(=O)O)c1cccc(NC(=O)c2ccco2)c1", "Potency": "6510 nM (active)"}
{"smiles": "O=C(Nc1ccc(-c2nc3ccccc3s2)cc1)C1=COCCO1", "Potency": "25.9 nM (active)"}
{"smiles": "CC(C)CC(=O)Nc1cccc(C(=O)Nc2ccccc2C(=O)O)c1", "Potency": "13000 nM (active)"}
{"smiles": "O=C(Cc1ccccc1)Nc1ccc(C(=O)Nc2ccccc2C(=O)O)cc1", "Potency": "9190 nM (active)"}
{"smiles": "O=C(COC(=O)c1ccccc1[N+](=O)[O-])c1ccc2c(c1)OCO2", "Potency": "2.3 nM (active)"}
{"smiles": "CC(=O)Oc1ccc(C(=O)Nc2ccccc2C(=O)Nc2cccc(C(=O)O)c2)cc1", "Potency": "2590 nM (active)"}
{"smiles": "COc1ccc(C(=O)Nc2nc3ccc(OC)cc3s2)cc1", "Potency": "580 nM (active)"}
{"smiles": "O=C(O)c1ccc(NC(=O)c2cccc(NC(=O)c3cccs3)c2)cc1", "Potency": "5800 nM (active)"}
{"smiles": "Nc1ccc(-c2nc3ccc(C(=O)O)cc3s2)cc1", "Potency": "146 nM (active)"}
{"smiles": "C/C(=N\\NC(=O)c1ccccc1NC(=O)c1ccc(Cl)cc1)c1ccncc1", "Potency": "4.6 nM (active)"}
{"smiles": "COc1cccc(-c2nc3ccccc3s2)c1", "Potency": "517 nM (active)"}
{"smiles": "Nc1ccc(C(=O)Nc2ccccc2C(=O)O)cc1", "Potency": "3260 nM (active)"}
{"smiles": "CCOc1ccc2nc(NC(=O)c3cccnc3)sc2c1", "Potency": "1300 nM (active)"}
{"smiles": "COc1ccc2nc(NC(=O)c3ccccc3C(=O)O)sc2c1", "Potency": "6510 nM (active)"}
{"smiles": "CC(C)c1ccc(-c2nc3ccccc3s2)cc1", "Potency": "13 nM (active)"}
{"smiles": "CC(C)(C)C(=O)Nc1ccc(-c2nc3ccccc3s2)cc1", "Potency": "10.3 nM (active)"}
{"smiles": "COc1ccc(C(=O)Nc2ccccc2-c2nc3ccccc3s2)c(OC)c1", "activity change, negative = inhibition": -9.63}
{"smiles": "COc1ccc2nc(NC(=O)c3ccco3)sc2c1", "Potency": "291 nM (active)"}
{"smiles": "O=C(O)c1cccc(NC(=O)c2cccc(S(=O)(=O)Nc3cccc(F)c3)c2)c1", "activity change, negative = inhibition": -7.88}
{"smiles": "COc1ccc(C(=O)Nc2ccccc2C(=O)Nc2ccc(C(=O)O)cc2)cc1", "Potency": "517 nM (active)"}
{"smiles": "Cc1ccc2nc(-c3ccc(NC(=O)CN4CCN(C(=O)c5ccco5)CC4)cc3)sc2c1", "Potency": "3660 nM (active)"}
{"smiles": "O=C(O)c1ccc(NC(=O)c2ccccc2NC(=O)c2cccc(Br)c2)cc1", "Potency": "7300 nM (active)"}
{"smiles": "Cc1ccc(C(=O)Nc2cccc(C(=O)O)c2)cc1S(=O)(=O)N1CCCCC1", "Potency": "3660 nM (active)"}
